Source: the supplement of paper PMC6555819

Tests used:
Assay in all cases: PBM binding z-score (relative to random genomic background probes); higher = stronger binding; sequences stand for … in GC…GCGATTGACAGCGTAGAATGAAGG
[1] = system: FXR:RXRa (NR concentration 270 nM, RXRa partner concentration 90 nM)
Method in brief: (§1)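 Ligand-free nuclear receptor dimers were applied to custom Agilent 4×180K protein-binding microarrays whose double-stranded probes carried direct-repeat seeds, single-nucleotide variants, half-site ablations and random human genomic background sequences in 34-nt variable regions. Incubation lasted 1 h. Binding z-scores were computed against the random background probes from regression-normalized fluorescence.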

[2] = system: LXRa:RXRa (NR concentration 270 nM, RXRa partner concentration 90 nM)
Method in brief: as §1

[3] = system: LXRa homodimer (NR concentration 270 nM)
Method in brief: as §1

[4] = system: LXRb:RXRa (NR concentration 270 nM, RXRa partner concentration 90 nM)
Method in brief: as §1

[5] = system: LXRb homodimer (NR concentration 270 nM)
Method in brief: as §1

[6] = system: PPARa:RXRa (NR concentration 270 nM, RXRa partner concentration 90 nM)
Method in brief: as §1

[7] = system: PPARg:RXRa (NR concentration 180 nM, RXRa partner concentration 90 nM)
Method in brief: as §1

[8] = system: PPARg:RXRa 270nM:90nM, anti-RXR (NR concentration 270 nM, RXRa partner concentration 90 nM)
Method in brief: as §1

[9] = system: PPARg:RXRa 30nM:10nM, anti-RXR (NR concentration 30 nM, RXRa partner concentration 10 nM)
Method in brief: as §1

[10] = system: PPARg:RXRa 90nM:30nM, anti-RXR (NR concentration 90 nM, RXRa partner concentration 30 nM)
Method in brief: as §1

[11] = system: PPARg:RXRa DBDmut IVT, anti-RXR (DBD mutation: RXRa K156A/R161A, NR concentration 270 nM, RXRa partner concentration 90 nM)
Method in brief: as §1

[12] = system: PPARg:RXRa IVT, anti-PPARg (NR concentration 270 nM, RXRa partner concentration 90 nM)
Method in brief: as §1

[13] = system: PPARg DBDmut:RXRa IVT, anti-PPARg (DBD mutation: PPARg1 K132A/R137A, NR concentration 270 nM, RXRa partner concentration 90 nM)
Method in brief: as §1

[14] = system: PPARg DBDmut IVT, anti-PPARg (DBD mutation: PPARg1 K132A/R137A, NR concentration 270 nM)
Method in brief: as §1

[15] = system: PPARg homodimer (NR concentration 180 nM)
Method in brief: as §1

[16] = system: PXR:RXRa (NR concentration 270 nM, RXRa partner concentration 90 nM)
Method in brief: as §1

[17] = system: PXR homodimer (NR concentration 270 nM)
Method in brief: as §1

[18] = system: RARa:RXR (NR concentration 270 nM, RXRa partner concentration 90 nM)
Method in brief: as §1

[19] = system: RARa homodimer (NR concentration 270 nM)
Method in brief: as §1

[20] = system: RARb:RXRa (NR concentration 270 nM, RXRa partner concentration 90 nM)
Method in brief: as §1

Sequence | PBM binding z-score [1] | PBM binding z-score [2] | PBM binding z-score [3] | PBM binding z-score [4] | PBM binding z-score [5] | PBM binding z-score [6] | PBM binding z-score [7] | PBM binding z-score [8] | PBM binding z-score [9] | PBM binding z-score [10] | PBM binding z-score [11] | PBM binding z-score [12] | PBM binding z-score [13] | PBM binding z-score [14] | PBM binding z-score [15] | PBM binding z-score [16] | PBM binding z-score [17] | PBM binding z-score [18] | PBM binding z-score [19] | PBM binding z-score [20]
GCTAGCAGGCCATTTGGGTCACTCTATGACGGGC | 0.0268 | -0.16 | -0.53 | -0.351 | -0.817 | 0.925 | 0.594 | 0.327 | -0.547 | -0.167 | 2.04 | 2.04 | -0.319 | -0.713 | -0.345 | 0.138 | -0.0419 | 0.546 | -0.641 | 1.27
TCTGCTAGTTCAACGATGGTCAGCTAATCTGCTA | 0.141 | 0.175 | -0.555 | -0.303 | -0.648 | 0.264 | -0.456 | 0.558 | 1.26 | 0.99 | 0.463 | -0.112 | -0.479 | -0.339 | -1.27 | 0.51 | -0.0476 | 0.475 | -1.49 | 1.55
ATCTCTAGGTACAAGTTCAGTGAATCCCGAGGAT | 0.207 | 0.339 | 0.332 | 0.411 | 0.905 | 2.42 | 3.28 | 4.58 | 3.23 | 4.51 | 0.163 | 1.47 | 0.611 | 0.766 | 0.56 | 1.92 | 1.54 | 0.393 | 0.103 | 1.66
GCAGACAGGTGAAGCGCAGGTAACTCAGGGTGGC | -0.663 | -0.276 | -0.718 | -0.713 | -1.29 | -0.0823 | 0.129 | -0.656 | -1.07 | -0.9 | 0.302 | 0.226 | -0.748 | -1.21 | -0.277 | -0.484 | -0.646 | -0.125 | -1.03 | 0.497
AGTCAAAGTTCATCTAGGTAAAGTAAGATATGCT | 7.01 | 5.97 | 5.01 | 4.24 | 1.97 | 5.14 | 7.07 | 6.73 | 3.75 | 5.54 | 1.06 | 3.88 | 1.43 | 0.713 | 3.61 | 5.45 | 7.79 | 4.38 | 2.12 | 5.22
CTCGAAACGTCGGTTGAGGTGAGTATACGGATAA | 0.172 | -0.188 | -0.566 | -0.297 | -0.3 | -0.163 | 0.00135 | -0.342 | -0.256 | -0.221 | -0.197 | -0.061 | 0.192 | 0.207 | 0.264 | 0.0163 | -0.284 | 0.752 | -0.037 | 0.205
ATATGTAGGTTACATCCGTGTCATTCAGGCTATG | 0.799 | 4.06 | 0.794 | 1.81 | 0.59 | 3.6 | 5.07 | 4.33 | 1.88 | 3.27 | 7.68 | 7.5 | 2.03 | 4.51 | 1.36 | 0.878 | 0.202 | 0.935 | 0.528 | 1.28
